From PubChem BioAssay (NCI)
About 79,000 compounds went through this panel and 15% of them were active in at least one assay; those are over-represented in the sample as a whole. Values without a mark were called inactive. The source made the active and inactive calls. Rule as the data show it: active = growth inhibition above about 70%; inactive = the rest.

Experiment: NCI Yeast Anticancer Drug Screen. Data for the mec2-1 strain (AID 157)
Conditions: S. cerevisiae mec2-1 strain, at 100.0 µM, active compounds read high
Outline: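 Readout is yeast growth inhibition, normalised to vehicle-treated controls, in the mec2-1 strain exposed to compound.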

Going from S=C(S)NN1CCOCC1 to O=C1C2CC[C@@H]3C(=O)C(Cl)(Cl)[C@@H]3CCC2C1(Cl)Cl (stereo not given in full), the growth inhibition falls from 35% to 24%.

First: COc1cc2c3c(cccc3c1)C(=O)N(CCN(C)C)C2=O
Second: CC1=C(SCCO)C(=O)c2ccccc2C1=O
The growth inhibition of the first is lower: 9% for the first, 11% for the second.

First: c1ccc2c(c1)Oc1cccc3cccc-2c13
Second: BrCc1cccc2ccc3cccc(CBr)c3c12
The growth inhibition of the first is higher: 20% for the first, -2% for the second.

Compared with Cc1ccc(CCC2=CCCc3c2ccc2ccccc32)cc1, CN(CCc1ccccn1)c1ccc2c(c1)Cc1ccccc1-2 is higher in growth inhibition: 5% for the first, 20% for the second.

Compared with Clc1ccccc1C1OC1c1ccccc1Cl (stereo not given), O=C1c2ccccc2-c2nc3ccccc3nc21 is higher in growth inhibition: -37% for the first, 67% for the second.

First: CC[n+]1ccc2c(C)c3[nH]c4ccc(O)cc4c3c(C)c2c1
Second: Cc1ccc2ccc(O)cc2c1
The growth inhibition of the first is lower: 24% for the first, 50% for the second.

Going from Cc1ccc(-n2cc(-c3ccc(Cl)cc3)c(C#N)c2N)cc1 to Nc1nc(-c2cccnc2)cc(-c2cc(-c3cccnc3)nc(N)n2)n1, the growth inhibition falls from 1% to -6%.

First: C/C(=N\O)C1CC2C=C(C#N)C1N(Cc1ccccc1)C2 (stereo not given)
Second: CC(Br)C(=O)c1ccc2cc(Br)c3ccccc3c2c1 (stereo not given)
The growth inhibition of the first is lower: 0% for the first, 16% for the second.

Going from CCC(C)COC(=O)c1ccc(N=Cc2ccc(C=Nc3ccc(C(=O)OCC(C)CC)cc3)cc2)cc1 (stereo not given) to CC[C@@]1(O)C(=O)OCc2c1cc1n(c2=O)Cc2cc3c(N)cccc3nc2-1, the growth inhibition rises from 8% to 30%.

Going from Cc1cc(S(=O)(=O)/N=C(/NN)NNc2cccc(C(F)(F)F)n2)c(S)cc1Cl to O=C1C(=O)c2ccccc2C=C1[N+](=O)[O-], the growth inhibition rises from 16% to 35%.

In the case of COC(=O)C1=C(C)NC(C)=C(C(=O)OCCCN2CCC(c3ccccc3)(c3ccccc3)CC2)C1c1cccc([N+](=O)[O-])c1 (stereo not given), the growth inhibition is reported as 92% (active).
In the case of CN(C)CCOc1ccc2c(c1)C/C(=C/c1ncc([N+](=O)[O-])n1C)C2=O, the growth inhibition is reported as 90% (active).
With CNC(=O)OCc1c(COC(=O)NC)c(-c2ccc(Cl)c(Cl)c2)n2c1CCC2 the growth inhibition was 98% (active).
In the case of O=[N+]([O-])c1cc(CCl)ccc1CCl, the growth inhibition is reported as 98% (active).
With O=C1C=CC(=O)c2c(O)c(Nc3ccc(OC(F)(F)F)cc3)c(Cl)c(O)c21 the growth inhibition was 94% (active).
In the case of S=c1[nH]nc(Nc2ccc(Cl)cc2)s1, the growth inhibition is reported as 91% (active).
For Cn1ccnc1Oc1ccc(Cl)cc1, the growth inhibition was 97% (active).
With CCCCCCCCCCCCCCCCCCNC the growth inhibition was 96% (active).
In the case of Oc1ccc(NCn2c(=S)sc3ccccc32)cc1, the growth inhibition is reported as 99% (active).
For CC(=O)[O][Bi]([c]1ccccc1)[c]1ccccc1, the growth inhibition was 95% (active).
For CC(C)=CC(=O)O[C@@H]1CC(C)(C)CC2C3=CCC4[C@]56CC[C@](O)(OC5)C(C)(C)C6CC[C@@]4(C)C3(C)CC[C@]21C(=O)O (stereo not given in full), the growth inhibition was 89% (active).
With Oc1cccc2c(Cl)ccnc12 the growth inhibition was 99% (active).
For O=C(O)c1cccc(-c2c3ccc(=O)cc-3oc3cc(O)ccc23)c1, the growth inhibition was 96% (active).
With O=C1C2C(C(=O)N1c1ccc(OCc3ccccc3)cc1)C1c3ccccc3C2C2CCCCN21 (stereo not given) the growth inhibition was 93% (active).
For Nc1ccccc1CC(O)C(=O)O (stereo not given), the growth inhibition was 90% (active).
For O=C(O)C1CCCCC1c1c2ccc(=O)c(O)c-2oc2c(O)c(O)ccc12 (stereo not given), the growth inhibition was 85% (active).
With COC(=O)c1ccc(NCC2=CC(=O)C=CC2=O)cc1O the growth inhibition was 89% (active).
In the case of C(CCSC1=NCCN1)CSC1=NCCN1 (tested in a mixture with another compound), the growth inhibition is reported as 99% (active).
With N#Cc1c(N)[nH]c2ccc(Sc3ccccc3)cc12 the growth inhibition was 97% (active).
For CCNc1nnc(CSc2nc(-c3ccccc3)c(-c3ccccc3)[nH]2)s1, the growth inhibition was 77% (active).

Experiment: NCI Yeast Anticancer Drug Screen. Data for the rad14 strain (AID 159);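 also: 0% = growth of vehicle-treated control cultures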
Conditions: S. cerevisiae rad14 strain growth inhibition; at 1.2 µM; active compounds read high
Outline: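 Screen for anticancer potential: a yeast strain altered in DNA damage repair is grown with compound, and reduced growth is quantified against vehicle controls.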

First: S=C(S)NN1CCOCC1
Second: CNC(=O)OCc1c(COC(=O)NC)c(-c2ccc(Cl)c(Cl)c2)n2c1CCC2
The growth inhibition of the first is higher: 33% for the first, -34% for the second.

First: COc1cc2c3c(cccc3c1)C(=O)N(CCN(C)C)C2=O
Second: CN(C)CCOc1ccc2c(c1)C/C(=C/c1ncc([N+](=O)[O-])n1C)C2=O
The growth inhibition of the first is lower: -33% for the first, 33% for the second.

Compared with COC(=O)C1=C(C)NC(C)=C(C(=O)OCCCN2CCC(c3ccccc3)(c3ccccc3)CC2)C1c1cccc([N+](=O)[O-])c1 (stereo not given), O=C1C2C(C(=O)N1c1ccc(OCc3ccccc3)cc1)C1c3ccccc3C2C2CCCCN21 (stereo not given) is lower in growth inhibition: 20% for the first, -2% for the second.

Going from c1ccc2c(c1)Oc1cccc3cccc-2c13 to BrCc1cccc2ccc3cccc(CBr)c3c12, the growth inhibition falls from 0% to -2%.

Going from Cc1ccc(CCC2=CCCc3c2ccc2ccccc32)cc1 to CN(CCc1ccccn1)c1ccc2c(c1)Cc1ccccc1-2, the growth inhibition rises from -4% to 1%.

Compared with Clc1ccccc1C1OC1c1ccccc1Cl (stereo not given), CC(=O)[O][Bi]([c]1ccccc1)[c]1ccccc1 is higher in growth inhibition: -46% for the first, 39% for the second.

Going from O=[N+]([O-])c1cc(CCl)ccc1CCl to O=C1C(=O)c2ccccc2C=C1[N+](=O)[O-], the growth inhibition falls from 8% to 2%.

Going from O=C1C=CC(=O)c2c(O)c(Nc3ccc(OC(F)(F)F)cc3)c(Cl)c(O)c21 to COC(=O)c1ccc(NCC2=CC(=O)C=CC2=O)cc1O, the growth inhibition rises from 2% to 33%.

First: S=c1[nH]nc(Nc2ccc(Cl)cc2)s1
Second: Cn1ccnc1Oc1ccc(Cl)cc1
The growth inhibition of the first is higher: -3% for the first, -5% for the second.

First: O=C1c2ccccc2-c2nc3ccccc3nc21
Second: CC1=C(SCCO)C(=O)c2ccccc2C1=O
The growth inhibition of the first is lower: -43% for the first, 2% for the second.

First: CCCCCCCCCCCCCCCCCCNC
Second: C(CCSC1=NCCN1)CSC1=NCCN1 (tested in a mixture with another compound)
The growth inhibition of the first is lower: -22% for the first, 5% for the second.

Going from Oc1ccc(NCn2c(=S)sc3ccccc32)cc1 to Cc1ccc2ccc(O)cc2c1, the growth inhibition falls from -11% to -18%.

First: O=C1C2CC[C@@H]3C(=O)C(Cl)(Cl)[C@@H]3CCC2C1(Cl)Cl (stereo not given in full)
Second: O=C(O)C1CCCCC1c1c2ccc(=O)c(O)c-2oc2c(O)c(O)ccc12 (stereo not given)
The growth inhibition of the first is higher: 0% for the first, -17% for the second.

Going from CC[n+]1ccc2c(C)c3[nH]c4ccc(O)cc4c3c(C)c2c1 to N#Cc1c(N)[nH]c2ccc(Sc3ccccc3)cc12, the growth inhibition rises from -22% to 1%.

Going from Cc1ccc(-n2cc(-c3ccc(Cl)cc3)c(C#N)c2N)cc1 to O=C(O)c1cccc(-c2c3ccc(=O)cc-3oc3cc(O)ccc23)c1, the growth inhibition falls from -1% to -29%.

C/C(=N\O)C1CC2C=C(C#N)C1N(Cc1ccccc1)C2 (stereo not given) and Nc1ccccc1CC(O)C(=O)O (stereo not given) are the same in growth inhibition: -3% for the first, -3% for the second.

Going from CC(Br)C(=O)c1ccc2cc(Br)c3ccccc3c2c1 (stereo not given) to Oc1cccc2c(Cl)ccnc12, the growth inhibition rises from 0% to 37%.

First: Nc1nc(-c2cccnc2)cc(-c2cc(-c3cccnc3)nc(N)n2)n1
Second: CCNc1nnc(CSc2nc(-c3ccccc3)c(-c3ccccc3)[nH]2)s1
The growth inhibition of the first is higher: -1% for the first, -10% for the second.

Compared with CC(C)=CC(=O)O[C@@H]1CC(C)(C)CC2C3=CCC4[C@]56CC[C@](O)(OC5)C(C)(C)C6CC[C@@]4(C)C3(C)CC[C@]21C(=O)O (stereo not given in full), CC[C@@]1(O)C(=O)OCc2c1cc1n(c2=O)Cc2cc3c(N)cccc3nc2-1 is lower in growth inhibition: -15% for the first, -20% for the second.

CCC(C)COC(=O)c1ccc(N=Cc2ccc(C=Nc3ccc(C(=O)OCC(C)CC)cc3)cc2)cc1 (stereo not given) and Cc1cc(S(=O)(=O)/N=C(/NN)NNc2cccc(C(F)(F)F)n2)c(S)cc1Cl are the same in growth inhibition: -1% for the first, -1% for the second.
